The values below come from PubChem BioAssay (NCI).

The structures appear in SMILES notation. The panel holds about 79,000 compounds, 15% with a hit somewhere; the sample as a whole holds those more often. Values without a mark were called inactive. Activity calls are given as the source filed them. Rule as the data show it: active = growth inhibition above about 70%; inactive = the rest.

Assay [1] in a line: NCI Yeast Anticancer Drug Screen. Data for the rad50 strain (AID 155).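 Also: 0% = growth of vehicle-only cultures of the same strain.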 The settings on record: S. cerevisiae rad50 strain growth inhibition, active compounds read high. In short, it runs like this: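 Yeast carrying a defined DNA repair defect were exposed to test compounds, and growth was compared with vehicle-treated controls to give percent inhibition.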
The nature of assay [2]: NCI Yeast Anticancer Drug Screen. Data for the mec2-1 strain (AID 157). The settings on record: S. cerevisiae mec2-1 strain, active compounds read high. The method in brief:
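Cells of the genetically defined mec2-1 yeast strain are incubated with test compound. Inhibition of growth is calculated against vehicle-treated controls.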

Assay [3] in a line: NCI Yeast Anticancer Drug Screen. Data for the sgs1 mgt1 strain (AID 161).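 Also: 0% = growth of cultures given vehicle only.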 Conditions: S. cerevisiae sgs1 mgt1 strain, active compounds read high. The method in brief:
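Test agents were incubated with a DNA-repair-mutant yeast strain. Growth was then read and compared against vehicle-treated controls.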

The nature of assay [4]: NCI Yeast Anticancer Drug Screen. Data for the cln2 rad14 strain (AID 165).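 Also: 0% = growth equal to vehicle treated cultures.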 The settings on record: S. cerevisiae cln2 rad14 strain, active compounds read high. The method in brief: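 The screen exposed genetically defined yeast (cln2 rad14) to test compounds and scored growth inhibition relative to vehicle-treated controls.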
A short description of assay [5]: NCI Yeast Anticancer Drug Screen. Data for the bub3 strain (AID 167). The settings on record: S. cerevisiae bub3 mutant strain, active compounds read high. The method in brief:
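Compounds were applied to a genetically altered yeast strain carrying a cell-cycle control defect. Growth inhibition was scored against vehicle-treated controls.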

A short description of assay [6]: NCI Yeast Anticancer Drug Screen. Data for the mlh1 rad18 strain (AID 175). The settings on record: S. cerevisiae mlh1 rad18 strain growth inhibition, active compounds read high. In short, it runs like this:
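Compound-treated yeast growth, normalised to vehicle controls. Strain bears defined DNA repair mutations.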

The mark [7] stands for this setting: at 5.0 µM (retest, dose inferred, filed as 0.5).
Where [8] appears, read: at 50.0 µM (retest, dose inferred, filed as 5.0).

On to `NCCSC1(O)C(=O)c2ccccc2-c2ccccc21` (stereo not given), for which the growth inhibition in assay [1] (setting [7]) was 6%; in assay [1] (setting [8]), 98% (active); in assay [1] (at 50.0 µM), 98.8% (active); in assay [2] (setting [7]), 84% (active); in assay [2] (setting [8]), 99% (active); in assay [2] (at 50.0 µM), 98.2% (active). The growth inhibition is 32% in assay [3] (setting [7]); 99% (active) in assay [3] (setting [8]); 99.1% (active) in assay [3] (at 50.0 µM); -14% in assay [4] (setting [7]); 99% (active) in assay [4] (setting [8]); 96.2% (active) in assay [4] (at 50.0 µM). In addition, the growth inhibition in assay [5] (setting [7]) was 79% (active); in assay [5] (setting [8]) it was 99% (active); in assay [5] (at 50.0 µM) it was 97.8% (active); in assay [6] (setting [7]), 57%; in assay [6] (setting [8]), 99% (active); in assay [6] (at 50.0 µM), 98.8% (active).

With `COc1ccc(C(SCC(N)C(=O)O)(c2ccc(OC)cc2)c2ccc(OC)cc2)cc1` (stereo not given), the growth inhibition in assay [1] (setting [7]) is -11%; in assay [1] (setting [8]) it was 97% (active); in assay [1] (at 50.0 µM), 94.7% (active); in assay [2] (setting [7]), -7%; in assay [2] (setting [8]), 99% (active); in assay [2] (at 50.0 µM), 96.3% (active). The growth inhibition in assay [3] (setting [7]) is -4%; in assay [3] (setting [8]), 99% (active); in assay [3] (at 50.0 µM), 96.3% (active); in assay [4] (setting [7]), -7%; in assay [4] (setting [8]), 98% (active); in assay [4] (at 50.0 µM) it was 94.7% (active). Besides, the growth inhibition was 15% in assay [5] (setting [7]); 98% (active) in assay [5] (setting [8]); 96.5% (active) in assay [5] (at 50.0 µM); -6% in assay [6] (setting [7]); 98% (active) in assay [6] (setting [8]); 96% (active) in assay [6] (at 50.0 µM).

As for `NNC(=O)NN=C(c1ccccc1)c1ccccc1`, the growth inhibition was 0% in assay [1] (setting [7]); 16% in assay [1] (setting [8]); 1.5% in assay [1] (at 50.0 µM); -2% in assay [2] (setting [7]); 1% in assay [2] (setting [8]); -13.2% in assay [2] (at 50.0 µM). Besides, the growth inhibition in assay [3] (setting [7]) was -3%; in assay [3] (setting [8]) it was 0%; in assay [3] (at 50.0 µM), 11.4%; in assay [4] (setting [7]), 0%; in assay [4] (setting [8]), -12%; in assay [4] (at 50.0 µM), -26.5%. In addition, the growth inhibition in assay [5] (setting [7]) was -4%; in assay [5] (setting [8]), -1%; in assay [5] (at 50.0 µM) it was 3.95%; in assay [6] (setting [7]), -11%; in assay [6] (setting [8]) it was 1%; in assay [6] (at 50.0 µM), 33.1%.

As for `CC(C)C(C)OC(=O)Nc1cccc(O)c1` (stereo not given), the growth inhibition in assay [1] (setting [7]) was -142%; in assay [1] (setting [8]), -141%; in assay [1] (at 50.0 µM), 35.3%; in assay [2] (setting [7]), -48%; in assay [2] (setting [8]) it was -53%; in assay [2] (at 50.0 µM), 3.15%. The growth inhibition in assay [3] (setting [7]) is -66%; in assay [3] (setting [8]), -48%; in assay [3] (at 50.0 µM), 18.1%; in assay [4] (setting [7]), -50%; in assay [4] (setting [8]) it was -54%; in assay [4] (at 50.0 µM) it was 46.5%. In addition, the growth inhibition in assay [5] (setting [7]) was -67%; in assay [5] (setting [8]) it was -74%; in assay [5] (at 50.0 µM) it was 2.3%; in assay [6] (setting [7]), -144%; in assay [6] (setting [8]), -102%; in assay [6] (at 50.0 µM), 18.4%.

As to `C=CC(=O)NC(=O)Nc1ccc(Cl)cc1`, the growth inhibition is 18% in assay [1] (setting [7]); 97% (active) in assay [1] (setting [8]); 98% (active) in assay [1] (at 50.0 µM); 32% in assay [2] (setting [7]); 98% (active) in assay [2] (setting [8]); 98.2% (active) in assay [2] (at 50.0 µM). The growth inhibition was 27% in assay [3] (setting [7]); 99% (active) in assay [3] (setting [8]); 98.9% (active) in assay [3] (at 50.0 µM); 10% in assay [4] (setting [7]); 98% (active) in assay [4] (setting [8]); 97.5% (active) in assay [4] (at 50.0 µM). In addition, the growth inhibition was 23% in assay [5] (setting [7]); 97% (active) in assay [5] (setting [8]); 98.3% (active) in assay [5] (at 50.0 µM); 25% in assay [6] (setting [7]); 99% (active) in assay [6] (setting [8]); 98.7% (active) in assay [6] (at 50.0 µM).

For `Cc1nc(N2N=C(c3ccc(Cl)cc3)CCC2=O)sc1[N+](=O)[O-]`, the growth inhibition in assay [1] (setting [7]) is 10%; in assay [1] (setting [8]) it was 85% (active); in assay [1] (at 50.0 µM), 85% (active); in assay [2] (setting [7]) it was 13%; in assay [2] (setting [8]), 65%; in assay [2] (at 50.0 µM), 86.5% (active). For the same compound, the growth inhibition is -1% in assay [3] (setting [7]); 71% (active) in assay [3] (setting [8]); 83.7% (active) in assay [3] (at 50.0 µM); 12% in assay [4] (setting [7]); 46% in assay [4] (setting [8]); 82% (active) in assay [4] (at 50.0 µM). In addition, the growth inhibition is 10% in assay [5] (setting [7]); 88% (active) in assay [5] (setting [8]); 84% (active) in assay [5] (at 50.0 µM); -12% in assay [6] (setting [7]); 92% (active) in assay [6] (setting [8]); 65.2% in assay [6] (at 50.0 µM).

With `Cn1cc(NC(=O)c2cc(NC(=O)CCCCCCCCC(=O)Nc3cc(C(=O)Nc4cc(C(=O)NCCC(N)N)n(C)c4)n(C)c3)cn2C)cc1C(=O)NCCC(=N)N`, the growth inhibition is 83% (active) in assay [1] (setting [7]); 98% (active) in assay [1] (setting [8]); 89.8% (active) in assay [1] (at 50.0 µM); 87% (active) in assay [2] (setting [7]); 98% (active) in assay [2] (setting [8]); 90.8% (active) in assay [2] (at 50.0 µM). Moreover, the growth inhibition was 80% (active) in assay [3] (setting [7]); 99% (active) in assay [3] (setting [8]); 91.5% (active) in assay [3] (at 50.0 µM); 45% in assay [4] (setting [7]); 95% (active) in assay [4] (setting [8]); 88% (active) in assay [4] (at 50.0 µM). For the same compound, the growth inhibition in assay [5] (setting [7]) was 86% (active); in assay [5] (setting [8]) it was 98% (active); in assay [5] (at 50.0 µM), 91.5% (active); in assay [6] (setting [7]) it was 88% (active); in assay [6] (setting [8]) it was 97% (active); in assay [6] (at 50.0 µM), 90% (active).

Take `O=S(O)CCCCCSSc1ccccc1`: the growth inhibition in assay [1] (setting [7]) was -1%; in assay [1] (setting [8]), 12%; in assay [1] (at 50.0 µM) it was 22.9%; in assay [2] (setting [7]), 4%; in assay [2] (setting [8]), 40%; in assay [2] (at 50.0 µM) it was 12.1%. Besides, the growth inhibition in assay [3] (setting [7]) is 3%; in assay [3] (setting [8]) it was 36%; in assay [3] (at 50.0 µM), 30.1%; in assay [4] (setting [7]), -9%; in assay [4] (setting [8]) it was 14%; in assay [4] (at 50.0 µM), 50.5%. The growth inhibition in assay [5] (setting [7]) is 11%; in assay [5] (setting [8]) it was 73% (active); in assay [5] (at 50.0 µM), 74.5% (active); in assay [6] (setting [7]), 4%; in assay [6] (setting [8]), 31%; in assay [6] (at 50.0 µM), 48.9%.

`O=C1CCCC/C1=C(\Br)I`: the growth inhibition in assay [1] (setting [7]) is 35%; in assay [1] (setting [8]), 99% (active); in assay [1] (at 50.0 µM) it was 89.1% (active); in assay [2] (setting [7]) it was 31%; in assay [2] (setting [8]), 100% (active); in assay [2] (at 50.0 µM), 92.3% (active). Moreover, the growth inhibition in assay [3] (setting [7]) is 28%; in assay [3] (setting [8]) it was 100% (active); in assay [3] (at 50.0 µM), 91.2% (active); in assay [4] (setting [7]) it was 19%; in assay [4] (setting [8]), 93% (active); in assay [4] (at 50.0 µM), 91.4% (active). The growth inhibition is 45% in assay [5] (setting [7]); 100% (active) in assay [5] (setting [8]); 89.1% (active) in assay [5] (at 50.0 µM); 31% in assay [6] (setting [7]); 99% (active) in assay [6] (setting [8]); 93% (active) in assay [6] (at 50.0 µM).

Take `CCCOc1ccc(-c2nc(-c3ccc(N=Cc4ccc(N(CCOS(C)(=O)=O)CCOS(C)(=O)=O)cc4C)cc3)cs2)cc1`: the growth inhibition is 13% in assay [1] (setting [7]); 82% (active) in assay [1] (setting [8]); 84.7% (active) in assay [1] (at 50.0 µM); 7% in assay [2] (setting [7]); 83% (active) in assay [2] (setting [8]); 76.8% (active) in assay [2] (at 50.0 µM). The growth inhibition is 8% in assay [3] (setting [7]); 89% (active) in assay [3] (setting [8]); 46.5% in assay [3] (at 50.0 µM); 7% in assay [4] (setting [7]); 53% in assay [4] (setting [8]); 24.6% in assay [4] (at 50.0 µM). For the same compound, the growth inhibition in assay [5] (setting [7]) is -3%; in assay [5] (setting [8]), 2%; in assay [5] (at 50.0 µM), 37%; in assay [6] (setting [7]), 50%; in assay [6] (setting [8]) it was 95% (active); in assay [6] (at 50.0 µM), 92.4% (active).
